High-throughput results as filed in PubChem.
Chronic BCR inh: qHTS Assay to Find Inhibitors of Chronic Active B-Cell Receptor Signaling | ABC-DLBCL IkBa-CBG/CBR reporter, luminescence ratio, 4 h | Potency, µM (titrated, usually from 46.1 µM), hits mostly inhibitors | hit rate 0.05% among 340,000; active = well fitted inhibition curve with a large enough effect in the signal ratio, with a control signal flat, not every such curve was filed as active; inconclusive = small, poorly fitted or top-dose-only effect, or effect the other way, or a change in a side signal; the % refers to the signal ratio
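Concentration-response series (up to 46 uM) were applied to TMD8 dual-reporter cells for 4 h at 37C with doxycycline. Green/red ratio, after filter-overlap correction, defined %Activity; red signal alone was normalised to basal cells and zero luminescence.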
DT40 TDP1 no CPT: qHTS for Inhibitors of human tyrosyl-DNA phosphodiesterase 1 (TDP1): qHTS in cells in absence of CPT; DT40 Tdp1-/- hTDP1 cells, no CPT, ATP luminescence, 48 h; Potency, µM (doses to about 46.2 µM), hits mostly inhibitors; AID 686978, 2013; hit rate 15% among 420,000; note: nearly all actives have a fitted effect of over 55% in size
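Growth kinetics read by CellTiter-Glo luminescence after ≥48 hr at 37 °C. Cells: DT40 Tdp1-/- stably carrying human TDP1, 400 per well, compound exposure in the absence of CPT (DMSO vehicle).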
TDP1 cell CPT: qHTS for Inhibitors of human tyrosyl-DNA phosphodiesterase 1 (TDP1): qHTS in cells in presence of CPT | chicken DT40 Tdp1-/-;hTDP1 cells + 20 nM CPT, ATP luminescence, 48 h | AID 686979, 2013 | hit rate 12% among 420,000 | Potency, µM (doses to about 46.2 µM), usual class: inhibitors; note: nearly all actives have a fitted effect of over 55% in size
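Cell growth measured by CellTiter-Glo luminescence after a minimum 48 h, 37 C compound exposure with 20 nM CPT in Tdp1-knockout DT40 cells stably expressing hTDP1, seeded 400/well; qHTS titration format.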
IL1B secr inh: qHTS for Inhibitors of Inflammasome Signaling: IL-1-beta AlphaLISA Primary Screen. THP-1 LPS/ATP IL-1B secretion, AlphaLISA, 16 h; stronger effect = lower value. AID 743279, 2014. activity change, % at 57.5 µM. hit rate 4.7% among 360,000; in the data active = activity change below about -50%; inconclusive = mostly about -30% to -49%
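THP-1 cells pretreated 1 hr with compounds (up to 57.5 uM final), then stimulated with LPS (250 ng/mL final) plus ATP (1.25 mM final); secreted IL-1B measured by AlphaLISA after 16 hr, decreased signal indicating inhibition.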
MCF10A rereplic: A quantitative high throughput screen for small molecules that induce DNA re-replication in MCF 10a normal breast cells. MCF 10A DNA re-replication, Hoechst nuclear intensity, 48 h. Potency, µM (doses to about 46.1 µM), most hits filed as activators. hit rate 2.9% among 350,000; note: nearly all actives have a fitted effect of over 50% in size
SW480 rereplic: A quantitative high throughput screen for small molecules that induce DNA re-replication in SW480 colon adenocarcinoma cells; hit rate 1.8% among 340,000; AID 624297, 2012; SW480 DNA re-replication, Hoechst DNA content imaging, 48 h; Potency, µM (top dose mostly 46.1 µM), usual class: activators; note: nearly all actives have a fitted effect of over 55% in size
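Image-based DNA-content assay: after two days of treatment, nuclei were labelled with the DNA dye Hoechst and imaged, and hits were compounds raising the count of nuclei showing high fluorescence intensity.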
Of the large screens only hits and unclear results are named; the others gave an inactive call. Sampled rows, rich in hits. Any-hit rate of the full collection: about 19%. Unless noted, calls come from the whole dose curve; as a rule, active = well fitted curve in the direction sought with a large enough effect; inconclusive = small, poorly fitted or top-dose-only effect, or another doubt; inactive = no such curve, though single readings can be large; an effect the other way counts as inactive or inconclusive.

COc1ccc(C2NCc3ccc4c(c3-n3cccc32)OCO4)cc1O (configuration not stated)	Chronic BCR inh inconclusive, DT40 TDP1 no CPT 4.61µM, TDP1 cell CPT 4.11µM, MCF10A rereplic 4.11µM, SW480 rereplic 3.26µM
COC(=O)C1=C(c2ccc(F)cc2F)C[C@@H]2CC[C@H]1N2C(=O)NCCCOC(C)C	none
COC(=O)C1=C(c2cccc(C#N)c2)C[C@@H]2CC[C@H]1N2C(=O)NCCOc1ccccc1Cl	DT40 TDP1 no CPT 16µM, TDP1 cell CPT 18µM
CCCCn1c(O)c(/C=N/N2CCCCC2c2cccnc2)c(=O)[nH]c1=S (configuration not stated)	none
COC(=O)C1=C(c2ccc3ccccc3c2)C[C@@H]2CC[C@H]1N2C(=O)NCC1CC1	DT40 TDP1 no CPT 9.2µM, TDP1 cell CPT 11.6µM
Cc1ccc(Cn2nc(C(=O)Nc3ccc(Br)cc3)cc2C)cc1	Chronic BCR inh inconclusive, DT40 TDP1 no CPT 12µM, TDP1 cell CPT inconclusive, SW480 rereplic inconclusive
O=C(CN1CCCC1=O)Nc1ccccc1	none
NC(N)=Nc1ccc2[nH]c3c(c2c1)C[C@@]1(O)[C@H]2Cc4ccc(O)c5c4[C@@]1(CCN2CC1CC1)C3O5 (some centres not stated)	SW480 rereplic inconclusive
Cc1ccnc(NS(=O)(=O)c2ccc(N=Cc3c(O)n(C)c(=O)n(C)c3=O)cc2)n1	none
OCC(Br)CBr (configuration not stated)	none
Cc1nc(-c2cccc(NC(=O)c3ccc(Cl)c(S(=O)(=O)N4CCCC4)c3)c2)cs1	DT40 TDP1 no CPT 8.2µM, TDP1 cell CPT inconclusive (no result: Chronic BCR inh, MCF10A rereplic, SW480 rereplic)
C#CCN[C@H](C)Cc1ccccc1	MCF10A rereplic inconclusive, SW480 rereplic 3.2µM
CCOC(=O)c1c(-c2ccc(OC)cc2)oc2ccc(OC(=O)N(C)C)cc12	Chronic BCR inh inconclusive, DT40 TDP1 no CPT 18µM, TDP1 cell CPT inconclusive, MCF10A rereplic inconclusive, SW480 rereplic inconclusive
CCC1=Nc2cc(C(=O)N3CCC4(CC3)OCCO4)ccc2Sc2ccc(C)cc21	DT40 TDP1 no CPT inconclusive, TDP1 cell CPT inconclusive
CCCC[N+]12CCC(CC1)C(C(O)(c1ccccc1)c1ccccc1)C2 (configuration not stated)	Chronic BCR inh inconclusive
CCCNC(=O)N1[C@H]2CC[C@@H]1C(C(=O)OC)=C(c1cccc(C#N)c1)C2	none
COC(=O)C1=C(c2cccc(OCc3ccccc3)c2)C[C@@H]2CC[C@H]1N2C(=O)NCCOc1ccccc1Cl	DT40 TDP1 no CPT 23µM, TDP1 cell CPT inconclusive, MCF10A rereplic 2.1µM
COC(=O)C1=C(c2ccc(C(C)=O)cc2)C[C@@H]2CC[C@H]1N2C(=O)NCCO	none
Nc1c2c(nc3sc4c(c13)CCCC4)CCCC2	Chronic BCR inh inconclusive, DT40 TDP1 no CPT inconclusive, TDP1 cell CPT inconclusive, IL1B secr inh -88, MCF10A rereplic inconclusive
CCN(CC)CCCN=C(C)c1c(O)n(-c2ccc(C)cc2)c(=O)[nH]c1=O	SW480 rereplic inconclusive
C=C1C[C@@H]2[C@H](CC[C@]3(C)C(=O)CC[C@@H]23)[C@@]2(C)C=CC(=O)C=C12	Chronic BCR inh inconclusive, DT40 TDP1 no CPT 8.41µM, TDP1 cell CPT 16.4µM (no result: IL1B secr inh, MCF10A rereplic, SW480 rereplic)
O=C1/C(=C/c2cc([N+](=O)[O-])ccc2Cl)N2CCC1CC2	DT40 TDP1 no CPT 16.4µM, TDP1 cell CPT 18.4µM
C=C(C)[C@@H]1[C@H]2OC(=O)[C@H]1[C@]1(O)C[C@H]3O[C@]34C(=O)O[C@H]2[C@]14C	MCF10A rereplic inconclusive (no result: Chronic BCR inh)
